Compound activity deposited in PubChem by several laboratories.
rRNA inh HTS: selective bacterial rRNA inhibition in E. coli; actives 1.6% (n = 350,000); E. coli WT GFP vs humanized-ribosome RFP mutants, fluorescence, 24 h; active compounds read low; DMSO median 0, no signal -100; AID 720706; GFP signal change (wild-type ribosome), % (concentration not given with the values);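 active = significant combined selectivity score with lowered wild-type GFP, culture density cut under 30%, mutant RFP and density less affected; inactive = any of these conditions unmet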
FGF22 binding: binders of recombinant human FGF22 by thermal shift | SYPRO orange fluorescence; percent of sucrose octasulfate shift, DMSO zero | activity (Tm shift, normalised), % at 9.99 µM | actives 1.5% (n = 340,000);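 active = mean Tm shift, scaled 0 neutral to 100 positive control, at about 1.3% or above, every replicate too, limit read from the data; inconclusive = no clear call, values can overlap the other calls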
Target sequence (Q9HCT0 whole entry, looked up): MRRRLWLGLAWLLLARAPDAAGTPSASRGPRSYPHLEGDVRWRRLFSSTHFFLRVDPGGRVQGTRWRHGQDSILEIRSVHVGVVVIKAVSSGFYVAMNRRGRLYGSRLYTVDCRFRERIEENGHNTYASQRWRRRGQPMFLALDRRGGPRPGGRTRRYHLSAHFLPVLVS
proKLK7 act: proKLK7 (human) activation, primary screen. P49862. purified proKLK7, EDANS-DABCYL substrate fluorescence; 100% is mature enzyme control, 0% vehicle. activation, % at 7 µM. actives 0.9% (n = 370,000). AID 652039;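 active = activation above the mean of all tested compounds plus 3 SD, computed per campaign excluding outliers beyond control limits, cut at about 13% in these data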
ADAM17 inh: inhibitors of human ADAM17; P78536; recombinant ADAM17, EDANS/DABCYL FRET peptide cleavage; inhibition, % at 6.95 µM; actives 0.83% (n = 370,000); AID 720648;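 active = inhibition above the mean of compounds lying between control limits plus 3 SD, set per campaign, cut at about 8.5% in these data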;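 also: 0% = DMSO-only wells as the low control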
ADAM10 inh: inhibits human ADAM10 | O14672 | recombinant ADAM10, EDANS/DABCYL FRET peptide cleavage, 3 h | inhibition, % at 7 µM | actives 0.62% (n = 370,000) | AID 720582;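 active = inhibition above a per-campaign cutoff equal to the mean of compounds falling between control-based bounds plus 3 SD, cut at about 20% in these data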;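 also: 0% = DMSO wells while the 100% control is not disclosed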
Target sequence (O14672 214-748 limits assumed): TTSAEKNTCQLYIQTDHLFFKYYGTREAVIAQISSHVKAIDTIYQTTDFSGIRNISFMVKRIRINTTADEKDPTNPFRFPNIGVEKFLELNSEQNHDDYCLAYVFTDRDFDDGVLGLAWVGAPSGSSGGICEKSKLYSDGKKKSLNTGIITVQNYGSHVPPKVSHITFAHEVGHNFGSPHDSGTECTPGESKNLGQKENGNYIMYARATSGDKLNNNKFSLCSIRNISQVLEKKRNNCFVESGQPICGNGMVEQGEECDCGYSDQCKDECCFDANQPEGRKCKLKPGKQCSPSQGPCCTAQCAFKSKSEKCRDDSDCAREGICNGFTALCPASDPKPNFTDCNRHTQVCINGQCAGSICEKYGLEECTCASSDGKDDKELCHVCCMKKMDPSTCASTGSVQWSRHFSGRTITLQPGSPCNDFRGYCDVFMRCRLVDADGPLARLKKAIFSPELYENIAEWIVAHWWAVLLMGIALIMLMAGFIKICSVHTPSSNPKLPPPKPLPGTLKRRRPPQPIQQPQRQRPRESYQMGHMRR
AID977621: wild-type E. coli growth inhibition versus H69 humanized strain – H69 mutant RFP, wild-type GFP, cherry-pick, dose response; fluorescence, 24 h; shares compounds with rRNA inh HTS; AID 977621; activity change, negative = inhibition at 50 µM; 1,900 tested, under 10 active;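 active = Wild-type ribosome reporter drop at least double the humanized mutant ribosome reporter drop, growth loss under a set limit; inconclusive = no clear call, values can overlap the other calls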;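 also: wild-type GFP and H69 mutant RFP strains grown together 50/50 in each well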
AID977628: E. coli growth inhibition, wild-type GFP versus h24 humanized RFP strain, dose response, h24 mutant RFP vs wild-type GFP, cherry-pick | E. coli WT GFP strain growth, fluorescence, 24 h | shares compounds with rRNA inh HTS | 1,900 tested, under 10 active | activity change, negative = inhibition at 50 µM | AID 977628;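 active = compound lowering the normal-ribosome reporter at least twice as much as the humanized-ribosome reporter, growth loss under a set limit; inconclusive = no clear call, values can overlap the other calls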;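 also: wild-type GFP and h24 humanized RFP strains co-cultured 1 to 1 per well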
* marks the source's active call; other numbers are inactive results; ? = inconclusive; nt = no result shown. Only some compounds are listed: those with a hit (about 3.8% of all), similar ones and a draw of the others.

SMILES | rRNA inh HTS | FGF22 binding | proKLK7 act | ADAM17 inh | ADAM10 inh | AID977621 | AID977628
COc1ccc2c(c1)-c1nc(N)sc1CC2 | -22.2* | -0.7 | -0.8 | -5.8 | -26.7 | -0.817 | 2.05
O=C1CCCCC1Nc1ccc(Cl)cc1 (centres undefined) | -16.2 | -0.4 | 0.7 | -2.4 | 0.3 | nt | nt
CC(C)(C)OC(=O)NCCCCCNC(=O)c1nc[nH]c1C(=O)NCCCCCNC(=O)OC(C)(C)C | 1.7 | -0.2 | 0.8 | 2.4 | 14.3 | nt | nt
COc1ccc(C(=O)c2c(C)oc3ccc(O)cc23)cc1 | -21.6* | 0.2 | -0.4 | -1.1 | -5.1 | -17.5 | nt
COc1cc(SC)ccc1C(=O)N(Cc1ccccc1)c1ccccn1 | -19.4* | 0.1 | 0.5 | -0.9 | -2.0 | -7.55 | -8.2
CN1C(=O)c2cc(NC(=O)C3CCCCC3)ccc2OC[C@H]2O[C@H](CC(=O)NCCc3ccncc3)CC[C@@H]21 | 1.8 | -0.1 | nt | nt | nt | nt | nt
CO[C@H]1CN(C)C(=O)c2cc(NC(=O)Nc3ccccc3F)ccc2OC[C@H](C)NC[C@H]1C | 0.2 | 0.8 | nt | nt | nt | nt | nt
O=C(Nc1ccc(S(=O)(=O)NC2=NCCCCC2)cc1)c1ccc([N+](=O)[O-])s1 | -20.4* | -0.3 | -0.1 | 0.0 | -3.6 | ? | -4.13
CNc1cncc(-c2ccc(O)cc2C)n1 | 17.3 | 0.4 | 2.8 | -58.2 | -212.2 | nt | nt
Oc1ccc2ccccc2c1N=Nc1ccccc1F | 12.9 | 0.1 | -1.2 | -4.3 | -10.5 | nt | nt
CO[C@H]1CN(C)C(=O)c2ccc(NC(=O)Nc3cccc(F)c3)cc2OC[C@H](C)N(C(=O)Nc2c(C)noc2C)C[C@@H]1C | 2.8 | 0.2 | nt | nt | nt | nt | nt
O=C(N=Nc1c(O)[nH]c2ccc(Br)cc12)c1ccco1 | -5.9 | 0.2 | 0.1 | 1.5 | 2.9 | nt | nt
CCS(=O)(=O)N1CCCCN2[C@H](CO)[C@@H](c3ccc(C#Cc4ccccc4OC)cc3)[C@H]2C1 | 4.1 | 0.5 | nt | nt | nt | nt | nt
Cc1nn(-c2ccccc2)c(N)c1Sc1ccc([N+](=O)[O-])cc1 | nt | nt | -0.1 | 2.9 | 4.4 | nt | nt
Cc1ccc(CNS(=O)(=O)c2ccc3c(c2)NC(=O)CS3)cc1 | -19.9* | -0.2 | -0.2 | 0.6 | -7.7 | ? | nt
COc1ccc(-c2nn(-c3ccccc3C)cc2CNCc2cccnc2)cc1F | -17.8* | 0.1 | 0.0 | -4.1 | 9.9 | 3.59 | -12.4
O=c1[nH]c(C2CCCN(S(=O)(=O)c3ccccc3Cl)C2)nc2c1nnn2Cc1ccc2c(c1)OCCO2 (centres undefined) | -17.6* | 0.0 | 0.6 | 0.0 | 5.5 | -8.77 | nt
Fc1ccc(-c2nc3c(Cl)cc(C(F)(F)F)cn3c2Cc2ccsc2)cc1 | -17.2* | 0.2 | -0.2 | 0.2 | 1.5 | -12.4 | -6.75
O=C(c1cccs1)c1c[nH]cc1-c1ccccc1 | -30.3* | -0.1 | 0.1 | -1.6 | 2.5 | -0.536 | -2.71
CCCCNC(=O)C[C@@H]1C[C@@]2(C(=O)OC)CCCCC=C2N(Cc2ccccc2)C1=O | -21.5* | 0.2 | 0.0 | -2.4 | -3.8 | -5.45 | nt
CCN(c1ccccc1)S(=O)(=O)c1ccc(Cl)c(NC(=O)COC(=O)C2CC2C)c1 (centres undefined) | -7.0 | 42.7 | 0.6 | 0.8 | 0.6 | nt | nt
CO[C@H]1CN(C)C(=O)c2ccc(NC(=O)C3CC3)cc2OC[C@@H](C)N(Cc2cccnc2)C[C@H]1C | -1.6 | -0.1 | nt | nt | nt | nt | nt
C[C@H]1CCCCO[C@H](CN(C)C(=O)c2ccccc2)[C@@H](C)CN([C@@H](C)CO)C(=O)c2cc(NC(=O)Nc3ccc(C(F)(F)F)cc3)ccc2O1 | -0.2 | -0.5 | nt | nt | nt | nt | nt
COC(=O)[C@]1(Sc2ccc(C)cc2)CC(=O)N[C@@H]1c1ccccc1 | -21.1* | -0.3 | 0.1 | -4.5 | -1.7 | -6.43 | ?
O=C1NC(=S)SC1=Cc1ccccc1Cl | -73.5 | 42.7 | -0.4 | 0.8 | 5.2 | nt | nt
SMILES | rRNA inh HTS | FGF22 binding | proKLK7 act | ADAM17 inh | ADAM10 inh | AID977621 | AID977628
C[C@@H]1CN([C@@H](C)CO)C(=O)c2cc(NC(=O)C3CC3)ccc2O[C@@H]1CN(C)CC1CC1 | 1.5 | 0.2 | nt | nt | nt | nt | nt
COC(=O)CN1C(=S)N(c2ccc(F)cc2)C(=O)C1CC(=O)Nc1ccc(F)cc1 (centres undefined) | -23.9* | -0.1 | 0.0 | -4.0 | 1.3 | 6.4 | -0.898
OC1(C#Cc2c(-c3ccsc3)oc3ccc(N4CCOCC4)cc23)CCCCC1 | -8.9 | -0.1 | -41.3 | -34.5 | -108.6 | nt | nt
CC(C)CN1C(=O)c2ccc(C(=O)Nc3ccncc3)cc2C1=O | -24.9* | 0.1 | 0.2 | -5.1 | -3.6 | nt | -9.15
O=C(CSc1nc2ccccc2[nH]1)Nc1ccccc1F | -25.9* | 0.2 | -0.1 | -1.2 | 3.6 | nt | ?
C=CCn1c(C)cc(C(=O)CSc2nnc(C3CC3)n2C2CC2)c1C | -19.6* | 0.1 | 0.8 | -5.3 | -7.5 | -20.2 | nt
CC(C)NC(=O)N(C)C[C@H]1Oc2c(cccc2N(C)C)C(=O)N(C)C[C@@H]1C | -2.0 | nt | nt | nt | nt | nt | nt
FC(F)(F)c1ccc(Cl)c(-n2c(Cc3cccs3)n[nH]c2=S)c1 | -32.7* | -0.1 | 0.0 | 1.0 | 1.9 | -18.3 | nt
O=C(NC1CCCC(C(F)(F)F)C1)c1ccc([N+](=O)[O-])o1 (centres undefined) | -23.7* | 0.2 | -0.3 | -2.7 | -1.4 | nt | ?
Cc1ccc2nc(SCC(=O)Nc3c(F)cccc3F)[nH]c2c1 | -22.2* | nt | 0.2 | 2.2 | 2.4 | nt | ?
O=C1CCCCC1Nc1ccc(Br)cc1 (centres undefined) | -18.6* | 0.0 | -0.2 | -0.8 | -14.4 | -0.882 | -10.8
O=C(NCc1ccc2c(c1)OCO2)C1CCCN1S(=O)(=O)c1ccc(Cl)cc1 (centres undefined) | -19.0* | -0.3 | -0.6 | -1.8 | 9.4 | -24.2 | nt
CCC(=O)N[C@@H]1CC[C@H](CC(=O)NCC2CC2)O[C@H]1CO | 9.3 | nt | nt | nt | nt | nt | nt
CC(C)C(C(=O)NC(C)(C)C)N1C(=O)c2ccccc2C1=O (centres undefined) | nt | nt | 0.6 | -0.8 | 3.5 | nt | nt
C[C@@H]1CN([C@@H](C)CO)S(=O)(=O)c2ccc(C#CC3CCCC3)cc2O[C@@H]1CN(C)C(=O)C1CC1 | -6.6 | -0.5 | nt | nt | nt | nt | nt
Cc1ccccc1NS(=O)(=O)c1cc(C(=O)NCCC2=CCCCC2)ccc1C | -17.1* | 0.3 | 0.3 | 0.9 | -0.3 | -1.95 | ?
CCCCCCNC(=O)c1c(N)[nH]c(C(=O)c2ccccc2)c1-c1ccc(O)cc1 | nt | nt | nt | -2.9 | -14.7 | nt | nt
Cc1cc(SCC(=O)c2cccs2)n2nc(C)c(-c3ccc(Cl)cc3)c2n1 | -31.1* | 0.2 | 0.4 | -2.5 | 1.2 | -1.58 | -1.94
O=C(Nc1cccc(Cl)c1)N1C[C@@H]2[C@H](c3ccccc31)[C@@H](CO)N2CC1CCCCC1 | -55.9* | nt | nt | nt | nt | ? | nt
